The values that follow come from PubChem BioAssay (NCI).

“And” between values parts separate entries of the source, which are not always exact repeats. Equal values may be shown once. Compounds without any hit were thinned out: in the full panel of roughly 83,000, 20% have a hit.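 Cells were grown in 96-well plates and exposed to the test compound at a single concentration for 48 hours; results are reported as percent growth, with values below 10 considered active.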 Unmarked numbers belong to inactive results. The source made the active and inactive calls.

The assay has as its system MDA-MB-468 breast. Put plainly: NCI-60 one-dose screen, 48 h (100 = growth as untreated, 0 = no growth, -100 = all killed). Particulars: 10 µM unless noted.
As for `CC(C)c1ccc(C(=O)Nc2sc3c(c2C(N)=O)CCC(=O)C3)cc1`, the growth was -47.6% (active).
The value for `N#CC1CCc2c(c(-c3ccc4nc(N)sc4c3)nc3ccc4[nH]ncc4c23)C1` (stereo not given) was 21.4%; that for `COc1ccc(C(=O)CC#N)cc1` was 103%; that for `Nc1ccc(S(=O)(=O)c2ccc(N)cc2)cc1` was 97.5% and 101%.
Take `COc1ccc(NC(=O)[C@H](C)NC(=O)OC(C)(C)C)cc1C(=O)Nc1cccc(-c2cc(=O)c3c(OC)c(OC)c(OC)cc3o2)c1`: the growth is 4.39% (active).
For `O=C1Nc2cc(-c3cccc(O)c3)ccc2/C1=C/c1ccc[nH]1`, the growth is 7.4% (active).
To `CN1CCN(c2ccc(-c3cc4c(Nc5ccc(F)c(Cl)c5)ncnn4c3)cc2)CC1` belongs 7.99% (active); to `CC1=NN(c2ccccc2)C(=O)/C1=C\N1CC(=O)NC1=S`, 101%; to `c1ccc2sc(SCCCn3ccnc3)nc2c1`, 61.8%.
The value for `COc1ccc(C2C(C#N)=C(N)Oc3c2sc2ccc(C)cc32)cc1` (stereo not given) was -13.2% (active); that for `ClCc1c(Cl)c(Cl)c(Cl)c(CCl)c1Cl` was -74% (active).
On to `COCCn1cc(-c2nc(-c3cc4cccnc4n3C)cs2)c2cc(OC)ccc21`, for which the growth is -28% (active).
To `Cc1nn(-c2ccccc2)c(-n2ccnc2)c1/C=N/Nc1nc(-c2ccc(F)cc2)cs1` belongs 27.3%; to `NC(N)=Nc1ccc(Oc2cccc(NC(N)=Nc3ccc(Br)cc3)c2)cn1`, 8.74% (active); to `O=C(CSc1nc2ccccc2[nH]1)Nc1ccc(-c2nc3ccccc3s2)c(Cl)c1`, 26.5%.
Regarding `CCOC(=O)C1CN(Cc2ccccc2)C(=O)C1=O` (stereo not given), the growth is 106%.
The value for `COc1ccc(/C=C2/C(=O)NC(SCC(=O)N3CCN(c4cc5c(cc4F)c(=O)c(C(=O)O)cn5C4CC4)CC3)=NC2N)cc1OC` (stereo not given) was 102%.
To `Cc1cc(CC(=O)NCCO)n(CCO)c(=O)c1` belongs 113%; to `O=[N+]([O-])/C(=C\c1ccco1)c1ccccc1Cl`, 55.7%.
`COc1cc(-c2cc(=O)oc3cc(O)ccc23)c(OC)c2c1OCO2`: the growth was 67.7%.
To `Cc1cccc(C)c1NC(=O)CN(CC(C)C)CC(O)COc1ccccc1` (stereo not given) belongs 94.5%.
The value for `CC(=O)N1N=C(CCC(=O)c2nc3ccc([N+](=O)[O-])cc3[nH]2)OC1c1ccc(O)cc1` (stereo not given) was 108%; that for `O=C(Nc1ccc(S(=O)(=O)NC2CCCCCC2)cc1)C(c1ccccc1)S(=O)(=O)c1ccc(F)cc1` (stereo not given) was -14.5% (active); that for `CN(C)c1ncnc2c1nnn2C1OC(CO)C(O)C1O` (stereo not given) was -26.5% (active).
To `O=C1/C(=C\c2ccc(F)cc2)CN(C(=O)c2ccccc2)C/C1=C\c1ccc(F)cc1` belongs 5.47% (active).
For `OCC1OC(n2ccc3c(NO)ncnc32)C(O)C1O` (stereo not given), the growth was -88.8% (active).
To `Nc1ncnc2c1c(C(F)(F)F)cn2[C@@H]1O[C@H](CO)[C@@H](O)[C@H]1O` belongs -41.1% (active); to `Cc1ccccc1CC(N)C(=O)O` (stereo not given), 117%.
In the case of `CCN1CCN(Cc2ccc(C(=O)Nc3ccc(C)c(Oc4ccc(-c5[nH]nc6ncnc(N)c56)cc4)c3)cc2C(F)(F)F)CC1`, the growth is 118%.
With `CCCCCn1ncc(-c2c(O)c(O)cc3c(O)c(-c4c(C)cc5c(-c6cnn(CCCCC)n6)c(O)c(O)cc5c4O)c(C)cc23)n1`, the growth was -2.7% (active).
`O=C(O)[C@@H](Cc1ccc2ccccc2c1)NC(=O)n1c2ccccc2c2ccccc21`: the growth is 11.9%.
To `NC(=O)c1ccc[n+](CC(=O)N2CCN(c3cc4c(cc3F)c(=O)c(C(=O)O)cn4C3CC3)CC2)c1` belongs 87.2%; to `O=Cc1c(OCc2cnnn2CC(=O)Nc2ccc(Cl)cc2)ccc2ccccc12`, 104%.
The value for `Cc1c(C(=O)N[C@H](CO)Cc2ccccc2)[nH]c2ccc(Cl)cc2c1=O` was 95.5%.
To `O=C(O)CC1=CCCCC1` belongs 102%; to `CCCC[N+]1(C)CCN=C1Cc1ccccc1` (stereo not given), 82.3%.
In the case of `Cn1ncc2c(C(=O)c3ccc(F)cc3)nc(C(C)(C)C)nc21`, the growth is 93.5%.
To `O=CCCCC(O)C=O` (stereo not given) belongs 98.9%.
Consider `COc1cc(Cn2c(-c3ccccc3)cc3c2-c2oncc2CC3)cc(OC)c1OC`, for which the growth was -20.5% (active).
To `COc1ccc2c(-c3ccc(F)cc3)c(C#N)c(=NC(C)=O)oc2c1` belongs -8.32% (active).
